Laboratory results taken from the supplement of paper PMC7411054.
Where a name gives a salt, the structure may show the parent alone. A number with no mark means an inactive call.

These molecules were tested on WPMY1-CANX-COX4 (assay: phenotypically active (imaging signature differs from DMSO and reproducible) at any of 0.3-9 uM (binary (1 = active, 0 = inactive)); higher = active). Conditions: treatment time: 24 h.
Summary of the method: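 Fifteen reporter lines derived from A549, HepG2 and WPMY1 cells by gene editing, carrying BFP for segmentation plus GFP and RFP/FusionRed markers, were exposed to 0.3, 1, 3 or 9 µM for 24 h in four wells each and imaged live. Live-cell features from each well were normalised to solvent control wells. A well set counted as deviating when ≥3 of 4 wells lay beyond the 95th percentile of control Euclidean distances, and as reproducible when the median replicate Pearson correlation exceeded the 95th percentile of non-replicates. Phenotypic activity was assigned only when both criteria were met.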

Row | SMILES | phenotypically active
1 | CC[C@H]1CN2CC[C@H]1C[C@@H]2[C@@H](O)c1ccnc2ccc(OC)cc12 [Hydroquinidine HCl] | 1 (active)
2 | COc1cc2c(c(OC)c1OC)-c1ccc(O)c(=O)cc1[C@@H](N)CC2 [Trimethylcolchicinic acid] | 0
3 | C[C@@]1(CO)[C@H](O)CC[C@@]2(C)[C@H]1CC[C@H]1C[C@@H]3C[C@@]12CC[C@]3(O)CO [Aphidicolin] | 1 (active)
4 | COC(=O)[C@@]1(O)C[C@H]2O[C@]1(C)n1c3ccccc3c3c4c(c5c6ccccc6n2c5c31)C(=O)NC4 | 1 (active)
5 | COc1ccc(N(C(=O)Oc2c(C)cccc2C)c2ccnc(Nc3ccc(N4CCN(C)CC4)cc3)n2)c(OC)c1 | 0
6 | COc1ccc2c(c[n+](C)c3c4cc5c(cc4ccc23)OCO5)c1OC [Chelerythrine chloride] | 0
7 | CC[C@@H]1C=CC=CC[C@H](C)[C@@H](O)[C@](C)(O)C(=O)[C@H](C)[C@@H](O)[C@H](C)C(=O)[C@H](C)[C@@H](O)[C@H](C)C=CC(=O)O[C@H]2[C@@H](C)[C@@H](CC1)O[C@@]1(CC[C@@H](C)[C@@H](C[C@H](C)O)O1)[C@@H]2C [Oligomycin A] | 1 (active)
8 | CC(C)[C@@]1(NC(=O)[C@@H]2C[C@@H]3c4cccc5[nH]cc(c45)C[C@H]3N(C)C2)O[C@@]2(O)[C@@H]3CCCN3C(=O)[C@H](Cc3ccccc3)N2C1=O [Dihydroergocristine mesylate] | 1 (active)
9 | O=c1[nH]c2ccccc2n1C1CCN(CCCC(c2ccc(F)cc2)c2ccc(F)cc2)CC1 [pimozide] | 0
10 | C[C@]12CC[C@H]3[C@@H](CC[C@]4(O)C[C@@H](O)CC[C@]34C=O)[C@@]1(O)CC[C@@H]2C1=CC(=O)OC1 [Strophanthidin] | 1 (active)
11 | CN1CCC2=C[C@H](O)[C@H]3OC(=O)c4cc5c(cc4[C@H]3[C@@H]21)OCO5 [Hippeastrine hydrobromide] | 0
12 | C=C1[C@@H](O)C2C=CC[C@H](C)C(=O)[C@](C)(O)C=C[C@@H](OC(C)=O)[C@]23C(=O)N[C@H](Cc2ccccc2)[C@@H]3[C@@H]1C (stereo partly specified) [Cytochalasin D] | 1 (active)
13 | COc1ccc(C[C@H]2NC[C@H](O)[C@H]2OC(C)=O)cc1 [Anisomycin] | 1 (active)
14 | C[C@@H]1CC[C@H]2[C@@H](C)C(=O)O[C@@H]3O[C@@]4(C)CC[C@@H]1[C@]32OO4 [Artemisinin] | 1 (active)
15 | O=C1NC(=O)c2c1c1c3ccccc3n3c1c1c2c2ccccc2n1C1CCC3O1 | 1 (active)
16 | Cc1sc2c(c1C)C(c1ccc(Cl)cc1)=N[C@@H](CC(=O)OC(C)(C)C)c1nnc(C)n1-2 | 1 (active)
17 | CN1C[C@H](C(=O)N[C@]2(C)O[C@@]3(O)[C@@H]4CCCN4C(=O)[C@H](Cc4ccccc4)N3C2=O)C[C@@H]2c3cccc4[nH]cc(c34)C[C@H]21.CN1C[C@H](C(=O)N[C@]2(C)O[C@@]3(O)[C@@H]4CCCN4C(=O)[C@H](Cc4ccccc4)N3C2=O)C[C@@H]2c3cccc4[nH]cc(c34)C[C@H]21 [dihydroergotamine] | 0
18 | C[C@@]12C(=O)OC(=O)[C@]1(C)[C@H]1CC[C@@H]2O1 [Cantharidin] | 1 (active)

Row | SMILES | phenotypically active
19 | COc1cc2c(c(OC)c1OC)-c1ccc(OC)c(=O)cc1[C@@H](NC(C)=O)CC2 [colchicine] | 1 (active)
20 | CC(C)(O)[C@H]1O[C@H]2CC[C@@]3(C)[C@@](O)(CC[C@H]4Cc5c([nH]c6ccccc56)[C@@]43C)C2=CC1=O [paxilline] | 0
21 | N#CC(C#N)=NNc1cccc(Cl)c1 | 1 (active)
22 | Cc1c(C(=O)Nc2cccc(C(F)(F)F)c2)cc(-c2ccccc2)n1CCCN1CCOCC1 | 0
23 | CCN1CCN(C(=O)Cc2ccc(Nc3ncc(F)c(Nc4ccc(C(=O)Nc5ccccc5Cl)cc4)n3)cc2)CC1 | 0
24 | CC(C)(C)c1cc(C=C(C#N)C#N)cc(Br)c1O | 0
25 | O=C(NCCN1CCC2(CC1)C(=O)NCN2c1cccc(F)c1)c1ccc(F)c(F)c1 [ML 298 hydrochloride] | 1 (active)
26 | CC(C)(N)Cc1ccccc1 [phentermine] | 0
27 | CCn1cnc2c(Nc3cccc(Cl)c3)nc(N[C@H]3CCCC[C@H]3N)nc21 | 1 (active)
28 | O=C(Nc1ccncc1)C(=O)c1cn(Cc2ccc(Cl)cc2)c2ccccc12 [Indibulin] | 1 (active)
29 | CC[C@@H](C(=O)[C@@H](C)[C@@H](O)[C@H](C)[C@@H]1O[C@@H]([C@@H](CC)C(=O)O)CC[C@@H]1C)[C@H]1O[C@]2(C=C[C@@H](O)[C@]3(CC[C@@](C)([C@H]4CC[C@](O)(CC)[C@H](C)O4)O3)O2)[C@H](C)C[C@@H]1C [Salinomycin Sodium] | 1 (active)
30 | CC[C@@H](CO)NC(=O)[C@@H]1C=C2c3cccc4c3c(cn4C)C[C@H]2N(C)C1 [methysergide] | 0
31 | CN1C[C@H](C(=O)N[C@]2(C)O[C@@]3(O)[C@@H]4CCCN4C(=O)[C@H](Cc4ccccc4)N3C2=O)C=C2c3cccc4[nH]cc(c34)C[C@H]21 [ergotamine] | 1 (active)
32 | C[C@H](CCC(=O)O)C[C@H](C)C[C@H](C)C(=O)/C=C(\O)[C@H](C)C[C@H](C)C/C=C/[C@@H](C)[C@@H](O)[C@@H](C)[C@@H](O)C[C@@H]1CC[C@@](C)([C@H]2CC[C@@](C)([C@@H](C)O)O2)O1 [Ionomycin free acid] | 1 (active)
33 | N#CC(C#N)=NNc1ccc(OC(F)(F)F)cc1 | 1 (active)
34 | COC1=CC(C)=C[C@@H](C)[C@@H](O)[C@@H](C)CC(C)=CC=C[C@H](OC)[C@@H]([C@@H](C)[C@@H](O)[C@H](C)[C@@]2(O)C[C@@H](O)[C@H](C)[C@@H](C(C)C)O2)OC1=O [Bafilomycin A1] | 1 (active)
35 | COc1cc([C@@H]2c3cc4c(cc3[C@H](O)[C@H]3COC(=O)[C@H]23)OCO4)cc(OC)c1OC [Podophyllotoxin] | 1 (active)
36 | CC[C@]12C=CCN3CC[C@]4(C(=C(C(=O)OC)C1)Nc1ccccc14)[C@@H]32 [Tabersonine dichlorhydrate] | 1 (active)
